Test in all cases: NCI-60 one-dose screen, 48 h (100 = growth as untreated, 0 = no growth, -100 = all killed)
Common to all, as to details: 10 µM unless noted

Experiment [1] relates to NCI-H23 lung.
Experiment [2] relates to NCI-H322M lung.
The subject of experiment [3] is HOP-62 NSCLC.
The test system of experiment [4] is NCI-H460 lung.
For experiment [5], the system named is HOP-92 NSCLC.
For experiment [6], the system named is NCI-H522 lung.
Experiment [7] deals with A549/ATCC NSCLC.
In experiment [8] the test system is 786-0 renal.
For experiment [9], the system named is COLO 205 colon.
The test system of experiment [10] is NCI-H226 lung.

The panel holds about 83,000 compounds, 20% with a hit somewhere; the sample as a whole holds those more often.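 Percent growth is the endpoint: 0 to 100 indicates growth inhibition (40 means 60% inhibition), 0 means no net growth, and negative values indicate cell death.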 Values without a mark were called inactive. Activity calls are given as the source filed them. Rule for the calls: active = growth percent below 10; inactive = the rest.

`CCCCC[n+]1ccc(SCC(=O)N(C)c2ccc(Oc3ccccc3)cc2)c2ccccc21`: the growth in experiment [1] is 90.3%; in [2], 107%; in experiment [3] it was 115%; in experiment [4], 107%; in experiment [5], 99.9%; in experiment [6], 63.3%. The growth is 96.2% in experiment [7], 102% in experiment [8] and 20.9% in experiment [9].

Turning to `CN1CCN(C(=O)[C@]23CCC(C)(C)C[C@H]2C2=CC[C@@H]4[C@@]5(C)C/C(=C/c6ccncc6)C(=O)C(C)(C)[C@@H]5CC[C@@]4(C)[C@]2(C)CC3)CC1`, the growth is 72.4% in experiment [1]; 87.6% in experiment [2]; 83.1% in [3]; 33.1% in [4]; 41% in experiment [5]; 55.9% in [6]. The growth in experiment [7] was 43.8%; in experiment [8], 67.2%; in experiment [9] it was 41.9%.

`O=C(CCN1CCCC1)Nc1ccc2c(Nc3ccc(Br)cc3)c3ccccc3nc2c1`: the growth in experiment [1] was 18.8%; in [2], -11.4% (active); in experiment [3], -19.5% (active); in experiment [4], -69.2% (active); in experiment [5] it was 31.3%; in experiment [6] it was -25% (active). The growth in experiment [7] is -42.4% (active); in [8] it was 42.8%; in [9], -42.9% (active).

`CCCCCN1C=C/C(=C\C(=O)N2CCCc3ccccc32)c2ccccc21`: the growth is 57.5% in [1]; 102% in experiment [2]; 107% in experiment [3]; 91.9% in experiment [4]; 73.5% in experiment [5]; 68.5% in experiment [6]. Besides, the growth in [7] is 89.4%; in experiment [8], 95.6%; in experiment [9] it was 96.8%.

In the case of `COc1cccc(-c2cc(C(=O)Nc3ccc(/C=C/c4ccc(OC5CCN(C)CC5)cc4)cc3)ccc2OC)c1`, the growth was 12.6% in [1]; 5.51% (active) in experiment [2]; -27.5% (active) in experiment [3]; -72.3% (active) in experiment [4]; 11% in [5]; -46.3% (active) in experiment [6]. Also, the growth was -34% (active) in experiment [7], -95.2% (active) in experiment [8] and 29.1% in experiment [9].

Take `COc1ccc(-c2nc3sccn3c2/C=C/C(=O)c2ccc3c(c2)OCO3)cc1`: the growth in experiment [1] is 99.7%; in experiment [2], 88.5%; in experiment [3] it was 97.5%; in [4] it was 108%; in experiment [5] it was 82.8%; in experiment [6], 57.8%. Besides, the growth in [7] was 95%; in experiment [8] it was 96.8%; in [9], 211%.

Regarding `O=S(=O)(NCCNc1nccc(-c2c(-c3cccc(O)c3)nc3occn23)n1)c1ccccc1`, the growth in experiment [1] is 93.5%; in experiment [2] it was 93.7%; in [3] it was 119%; in experiment [4], 80.6%; in experiment [5], 80.9%; in experiment [6] it was 77.5%. In addition, the growth in [7] is 78.9%; in experiment [8], 93.3%; in experiment [9], 34.6%.

For the molecule `c1ccc(Cn2cnc3ccc(-c4nc(-c5ccc6c(c5)ncn6C5CCCCC5)cn5ccnc45)cc32)cc1`, the growth in experiment [1] was -22.8% (active); in [2], 16%; in experiment [3], -9.39% (active); in [4], -20.3% (active); in [5], -83.6% (active); in experiment [6], -35.2% (active). Further, the growth in experiment [7] is -5.05% (active); in experiment [8], -19.4% (active); in experiment [9], -29.9% (active).

With `COc1cc2oc(-c3cccc(C(=O)Nc4ccc(Cl)cc4)c3)cc(=O)c2c(O)c1OC`, the growth in experiment [1] is 72.6%; in experiment [2], 58.4%; in [3], 0.268% (active); in experiment [4], 20.5%; in [5], 10.5%; in [6] it was 60.4%. Further, the growth in experiment [7] is 47.5%; in experiment [8], 38.7%; in [9], 74%.

Take `CNC(=O)c1cc(Cn2nc(C)c(NC(=O)Nc3ccc(Cl)c(C(F)(F)F)c3)c2C)ccn1`: the growth in [1] was 97.8%; in experiment [2] it was 94.5%; in experiment [3], 93.4%; in experiment [4] it was 100%; in experiment [5] it was 106%; in [6] it was 71.5%. Further, the growth in experiment [7] was 70%; in experiment [8], 100%; in experiment [9], 99.9%.

As to `CC(C)c1ccc(Nc2ccc3c(OCCCN4CCN(C)CC4)cccc3n2)cc1`, the growth is 70.8% in experiment [1]; 82.6% in experiment [2]; 52.1% in experiment [4]; 56.5% in experiment [5]; 83.2% in experiment [6]; 51.5% in experiment [7]. Moreover, the results for the growth in experiment [8] and in [9] were 46.5% and -65.1% (active), respectively.

With `CC(=O)OC[C@]12CC[C@@H](C(=O)CBr)[C@@H]1[C@H]1CC[C@@H]3[C@@]4(C)CC[C@H](OC(C)=O)C(C)(C)[C@@H]4CC[C@@]3(C)[C@]1(C)CC2`, the growth in experiment [1] was 95.4%; in experiment [2] it was 103%; in experiment [3], 103%; in experiment [4], 105%; in experiment [5], 96%; in experiment [6], -63.9% (active). In addition, the growth in experiment [7] is 106%; in [8] it was 95.1%; in experiment [9], 101%.

Take `CC1=C(C(=O)/C=C/c2ccc(N(C)C)cc2)C(c2ccccc2)NC(=S)N1` (stereo unspecified): the growth in [10] was 93.8%; in experiment [2] it was 103%; in experiment [3], 106%; in experiment [4], 108%; in experiment [5] it was 96.6%; in [6] it was 91%. The growth in [7] was 106%; in experiment [8] it was 101%; in experiment [9] it was 119%.

The values above are taken from PubChem BioAssay (NCI).
